# This is one part of the list. The true hit rate is not given.
# Target: furin, P09958
# Assay: furin cleavage Z-score vs untreated control; higher = more cleavage, active = 3.5 or more, inactive = 1 or less, 8 variable residues between constant flanks
# Procedure, shortened: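 Reactions of 0.01 ml ran for 7.5, 15 or 30 min in 50 mM HEPES pH 7.5 with CaCl2 and NaCl, at 1:10 enzyme:substrate. In them, purified furin acted on bead-held 8-mer peptides fused to a cDNA oligonucleotide. The cleavage Z-score was obtained by lowess-adjusting log sequencing counts of released DNA against furin-free reactions and scaling by median absolute deviation.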
# furin, P09958, sequence (P09958 whole entry): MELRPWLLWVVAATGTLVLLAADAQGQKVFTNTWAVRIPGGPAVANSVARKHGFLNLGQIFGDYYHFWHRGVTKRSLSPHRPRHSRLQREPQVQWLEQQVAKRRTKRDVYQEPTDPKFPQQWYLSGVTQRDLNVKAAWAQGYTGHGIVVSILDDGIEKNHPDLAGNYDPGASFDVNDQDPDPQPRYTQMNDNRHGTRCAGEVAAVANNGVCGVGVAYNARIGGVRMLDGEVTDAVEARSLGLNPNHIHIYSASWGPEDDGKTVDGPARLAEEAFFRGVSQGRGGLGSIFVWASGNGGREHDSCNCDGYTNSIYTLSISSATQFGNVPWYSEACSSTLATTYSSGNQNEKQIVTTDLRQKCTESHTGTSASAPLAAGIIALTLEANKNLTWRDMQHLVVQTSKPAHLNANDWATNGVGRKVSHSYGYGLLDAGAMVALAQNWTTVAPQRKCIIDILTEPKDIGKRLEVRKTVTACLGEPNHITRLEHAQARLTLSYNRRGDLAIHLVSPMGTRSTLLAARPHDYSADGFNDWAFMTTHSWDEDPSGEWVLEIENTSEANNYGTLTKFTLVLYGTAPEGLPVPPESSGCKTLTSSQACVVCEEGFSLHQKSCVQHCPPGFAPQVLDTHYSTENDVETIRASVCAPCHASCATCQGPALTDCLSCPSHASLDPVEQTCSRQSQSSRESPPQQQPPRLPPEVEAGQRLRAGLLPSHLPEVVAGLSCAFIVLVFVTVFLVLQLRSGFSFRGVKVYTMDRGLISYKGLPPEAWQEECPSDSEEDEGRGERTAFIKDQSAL
Sequence,furin cleavage Z-score (7.5 min),furin cleavage Z-score (15 min),furin cleavage Z-score (30 min)
CALYVGDLCGAGNASASA [HC298],-1.6 (inactive),-0.331 (inactive),-1.76 (inactive)
CAMNSTGFTKAGNASASA [HC438],0.142 (inactive),-0.334 (inactive),0.353 (inactive)
CAALAELATRAGNASASA [HC1332],-0.307 (inactive),-0.0975 (inactive),-0.283 (inactive)
CARQRRALERAGNASASA [FS-2510],7.27 (active),9.89 (active),9.73 (active)
CARQVRYLEKAGNASASA [FS-2175],0.662 (inactive),1.05,1.72
CARQRRALEKAGNASASA [FS-1769],5.5 (active),5.75 (active),6.8 (active)
CARQRRDLLNAGNASASA [FS-2173],6.3 (active),11.7 (active),11.3 (active)
CARQKKAAEKAGNASASA [FS-2584],-1.07 (inactive),-0.974 (inactive),1.2
CARQRRGEERAGNASASA [FS-2761],2.18,0.285 (inactive),0.208 (inactive)
CAEVPCHGPSAGNASASA [HC2376],-0.0304 (inactive),0.46 (inactive),-1.34 (inactive)
CALSVEEACSAGNASASA [HC1412],-1.32 (inactive),0.888 (inactive),-0.38 (inactive)
CARHRRPRRVAGNASASA [FS-1258],3.43,4.61 (active),4.95 (active)
CAKNQRKIRIAGNASASA [FS-677],-0.0796 (inactive),0.212 (inactive),1.01
CAISRRQRRVAGNASASA [FS-36],5.61 (active),5.68 (active),6.35 (active)
CASHRRQRRVAGNASASA [FS-499],7.8 (active),8.25 (active),6.5 (active)
CATNNRKIRVAGNASASA [FS-1495],2.37,4.37 (active),4.34 (active)
CADIARARRVAGNASASA [FS-121],-0.464 (inactive),-0.299 (inactive),0.591 (inactive)
CAQRHRQGRVAGNASASA [FS-849],-0.109 (inactive),1.55,0.481 (inactive)
CAEVVTYTWVAGNASASA [HC157],-1.14 (inactive),-2.61 (inactive),-1.31 (inactive)
CAGEGAVQWMAGNASASA [HC1115],-1.9 (inactive),-0.502 (inactive),-1.06 (inactive)
CAVVARSVNGAGNASASA [FS-1816],-0.0409 (inactive),0.74 (inactive),1.63
CAVRRRAADQAGNASASA [FS-3143],-0.697 (inactive),0.216 (inactive),1.49

Sequence,furin cleavage Z-score (7.5 min),furin cleavage Z-score (15 min),furin cleavage Z-score (30 min)
CAVRRRVQRMAGNASASA [FS-1662],9.65 (active),8.64 (active),6.99 (active)
CAASRCWVAMAGNASASA [HC278],1.39,-0.873 (inactive),1.5
CAVRRRSVQQAGNASASA [FS-2856],3.6 (active),4.13 (active),4.51 (active)
CAEIPCHRPSAGNASASA [HC2324],1.27,0.0659 (inactive),-0.381 (inactive)
CARRFAQALPAGNASASA [HC1300],0.481 (inactive),1.31,-0.76 (inactive)
CARRFRPRRFAGNASASA [FS-1072],9 (active),10.6 (active),9.46 (active)
CALRTRPRRFAGNASASA [FS-58],10.2 (active),12.6 (active),10.4 (active)
CARRFRAALGAGNASASA [FS-3046],-0.151 (inactive),-1.57 (inactive),1.09
CARRFRPRRSAGNASASA [FS-1073],10.2 (active),9.93 (active),8.02 (active)
CAPGQRVEFLAGNASASA [HC1469],-0.0222 (inactive),-0.699 (inactive),-1.16 (inactive)
CALHQRVRRFAGNASASA [FS-820],8.84 (active),10.6 (active),9.12 (active)
CATTPLSGSWAGNASASA [HC44],-0.768 (inactive),-0.103 (inactive),0.0356 (inactive)
CASTPCSAHQAGNASASA [HC2582],-0.092 (inactive),-1.41 (inactive),-0.516 (inactive)
CAMETKLITWAGNASASA [HC650],-0.69 (inactive),-0.554 (inactive),-0.78 (inactive)
CAISQAEAALAGNASASA [HC531],-1.47 (inactive),-0.433 (inactive),-1.7 (inactive)
CAVVCCIMSYAGNASASA [HC105],1.49,0.708 (inactive),1.08
CAYRGRHRRFAGNASASA [FS-152],5.94 (active),6.27 (active),6.98 (active)
CAYRGRCRKSAGNASASA [FS-923],0.471 (inactive),1.55,0.866 (inactive)
CATAQGMKRSAGNASASA [FS-725],1.25,1.19,-0.124 (inactive)
CAKLRRNRRSAGNASASA [FS-1221],5.36 (active),6.08 (active),4.35 (active)
CAHTQRNRRSAGNASASA [FS-799],11.3 (active),12.6 (active),10.4 (active)

# From the supplement of paper PMC3545927
